Compound activity as filed in PubChem.
Compounds with a hit are over-represented: about 1.6% of the library has one in this group of screens.
KCNQ2 block: rat KCNQ2 potassium channel inhibitors, primary screen, cell-based, CHO-K1, FluxOR thallium flux, B-score; 20 min; active compounds read low; B-score at 10 µM; 1.1% of 310,000 active;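 active = fluorescence ratio B-score at most minus 3 library SDs, with starting brightness B-score within 2 library SDs, cut at about -5.5 in these data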
KCNQ2 pot: potentiators of rat KCNQ2 potassium channel. 0.54% of 310,000 active. AID 2239, 2010. B-score at 10 µM. CHO-K1 KCNQ2, FluxOR thallium flux fluorescence; active compounds read high. Potassium voltage-gated channel subfamily KQT member 2 (Rattus norvegicus), O88943;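 active = fluorescence ratio B-score at least 3 SD of library B-scores, with initial fluorescence B-score within 3 of them, cut at about 5.3 in these data; same plate scores as AID 2156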;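 also: B-score of peak minus minimum over baseline fluorescence ratio after K+ and Tl+ stimulus; positive B-score means potentiation of KCNQ2 with more thallium influx and brighter signal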
Kir21 conf inh: mouse Kir2.1 channel blockers, retest, confirmation, cell-based, FluxOR thallium flux, duplicate | 41% of 2,300 active | shares compounds with KCNQ2 pot | Kir2.1-expressing cells, FluxOR thallium flux fluorescence; active compounds read low | AID 2032, 2009 | Tl flux remaining, % of negative control (active compounds read low), % at 10 µM;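 active = Primary-screen hit whose thallium flux fell at least 3 control SD below untreated wells in both duplicates, with normal baseline fluorescence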;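 also: 0% = blank wells without stimulus and 100% = stimulated no-compound controls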
HEK293 Tl flux: counter-screen for Kir2.1 inhibitors: effect in parental HEK293 cells; FluxOR thallium flux fluorescence; 0% = unstimulated blank wells; 19% of 2,300 active; FluxOR signal as % of negative control (100 = no effect), % at 10 µM; shares compounds with KCNQ2 pot;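 active = dye signal at least 3 control SD above or below untreated wells in both duplicates, raw fluorescence within 3, either direction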;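 also: percent is based on the flux ratio of peak minus minimum fluorescence over baseline F0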
CHO-K1 Tl ctr: nonspecific thallium flux increase in parental CHO-K1, confirmation, counter-screen for KCNQ2 potentiator project, cell-based, FluxOR thallium flux, duplicate | AID 2282, 2010 | shares compounds with KCNQ2 pot | parental CHO-K1 cells, FluxOR thallium flux fluorescence; zero = vehicle mean+3SD, 100% = vehicle-minus-blank window | activity increase over 3SD of controls, % at 10 µM | 43% of 1,200 active;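 active = signal rise of at least 3 SD above the untreated control mean, in both duplicate wells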;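 also: counter screen of KCNQ2 potentiator hits so any rise reflects channel-independent effects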
KCNQ1 sel pot: human KCNQ1 channel potentiation off-target, confirmation, selectivity assay for KCNQ2 potentiator project, cell-based, CHO, FluxOR thallium flux. CHO KCNQ1 stable, FluxOR thallium flux fluorescence; beyond 3SD, as % of vehicle-control signal. shares compounds with KCNQ2 pot. 28% of 1,200 active. activation over 3SD threshold, % at 10 µM;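 active = fluorescence ratio rise of at least 3 SD of vehicle wells above their mean, in both replicate wells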;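 also: 0% = vehicle mean plus 3 SD and 100% = vehicle minus unstimulated blank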
KCNQ2 pot confirm: rat KCNQ2 channel potentiators, confirmation, cell-based, CHO, FluxOR thallium flux, duplicate; shares compounds with KCNQ2 pot; CHO-KCNQ2 cells, FluxOR thallium flux fluorescence; potentiation, less the hit threshold, % at 10 µM; 68% of 1,200 active; AID 2287, 2010;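 active = fluorescence ratio rising 3 SD or more over the vehicle control mean in both replicates, plus primary screen hit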;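 also: peak minus minimum thallium fluorescence divided by baseline after K/Tl stimulus; 0% = vehicle mean plus 3 SD and 100% = vehicle minus unstimulated blank difference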
Kir21 spec: mouse Kir2.1 channel activation off-target, confirmation, selectivity assay for KCNQ2 potentiator project, cell-based, HEK293, FluxOR thallium flux | HEK293 Kir2.1, FluxOR thallium flux fluorescence | 2% of 1,200 active | shares compounds with KCNQ2 pot | AID 2345, 2010 | activity over 3SD threshold, % at 10 µM;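 active = fluorescence ratio rise of at least 3 SD above the vehicle-control mean, seen in both replicates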;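 also: 0% = vehicle mean plus 3 SD and 100% = vehicle minus no-stimulus blank window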
KCNQ2 W236L MoA: potentiators of retigabine-insensitive KCNQ2 W236L, mechanism study for KCNQ2 potentiator project, cell-based, rat KCNQ2 W236L, CHO, automated patch clamp. shares compounds with KCNQ2 pot. automated patch clamp current. current increase over 3SD of negative controls (%), active compounds read high, % at 25 µM. 10% of 940 active;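 active = current increase at least 3 SD of the untreated controls above them in both duplicate recordings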
* marks the source's active call; other numbers are inactive results; i = inactive; . = not tested or not shown.

SMILES	KCNQ2 block	KCNQ2 pot	Kir21 conf inh	HEK293 Tl flux	CHO-K1 Tl ctr	KCNQ1 sel pot	KCNQ2 pot confirm	Kir21 spec	others
CCN(CC(=O)NCc1ccc(Cl)cc1)C(=O)C1CCN(S(=O)(=O)c2ccc(OC)c(OC)c2)CC1	i	.	.	.	.	.	.	.
O=C(Nc1nc(-c2ccc(Cl)cc2Cl)cs1)c1ccc(OCC2CCCO2)cc1 (stereo not given)	i	.	.	.	.	.	.	.
Cn1cc(Br)c(-c2cccc(N3C(=O)CCCC3=O)c2)n1	i	.	.	.	.	.	.	.
COCC(=O)N1CCC(Oc2ccc(C(=O)NC3CCOC(C)(C)C3)cc2)CC1 (stereo not given)	i	0.57	.	.	.	.	.	.
O=C(c1cc(COc2ccc3c(c2)CCCC3)on1)N1CCCC1	i	1.06	i	i	.	.	.	.
Cc1nnc(NC(=O)C(C)Sc2nnc(CNC(=O)c3ccccc3F)n2C)s1 (stereo not given)	i	.	.	.	.	.	.	.
CCC(C)[C@H](NC(=O)C1CCN(C(=O)[C@H](Cc2ccccc2)NS(=O)(=O)c2ccc(C)cc2)CC1)C(=O)O (stereo not given in full)	i	0.2	.	.	.	.	.	.
Cc1cc(OCCOCCNCc2ccccc2)ccc1C(C)C	i	2.23	21.5%*	i	.	.	.	.
O=C(CSc1ccccc1)N/N=C/c1ccccc1O	i	5.95*	i	i	-11.1	-13.9	24.7*	-29.8	KCNQ2 W236L MoA=i
Cc1ccc(C(C)C)c(OCCNCc2ccccc2)c1	i	1.12	16.5%*	i	.	.	.	.
CC(C)CN(Cc1c(O)ccc2ccccc12)CC(C)C	i	6.48*	i	i	-13.3	-12.2	-29.1	-41.2
O=C(CC12CC3CC(CC(C3)C1)C2)Nc1ccc(C(=O)O)cc1	i	.	.	.	.	.	.	.
OCC[C@@H]1C[C@H](O)[C@@H](O)[C@]2(CCCCO2)O1	i	0.01	.	.	.	.	.	.
C/C=C/c1ccc(OCC(O)CNCCc2ccc(OC)cc2)c(OC)c1 (stereo not given)	i	.	i	i	.	.	.	.
CCC1CCCCN1CCCNC(=O)c1ccc(CS(=O)(=O)c2ccccc2C)o1 (stereo not given)	i	.	.	.	.	.	.	.
COc1ccc(CCC(C)NCc2ccc(C(F)(F)F)cc2)cc1 (stereo not given)	i	2.19	.	.	.	.	.	.
Clc1ccc(OCCCNCc2ccccc2)c(Br)c1	i	.	9.5%*	74.0%*	.	.	.	.
COc1ccc(C2=NOC(Cn3c(Cc4ccc(Cl)cc4)nc4c3c(=O)n(C)c(=O)n4C)C2)cc1 (stereo not given)	i	5.4*	i	i	6.7*	-39.1	-12.7	-24.1
Cc1ccc(S(=O)(=O)CCCS(=O)(=O)c2ccc(C)cc2)cc1	i	.	67.0%*	i	.	.	.	.
Cc1ccc(NC(=O)c2cc(-c3ccc(C)o3)nc3ccccc23)cc1	i	.	.	.	.	.	.	.
O=C(O)CC1S/C(=N\N=C2\C(=O)Nc3ccccc32)N(c2ccc(O)cc2)C1=O (stereo not given)	i	1.31	.	.	.	.	.	.
O=C(CSc1nc2ccccc2n1Cc1ccccc1)N/N=C/c1ccccc1C(=O)O	i	0.51	.	.	.	.	.	.
CC1CCc2c(sc3[nH]c(=S)n(C)c(=O)c23)C1 (stereo not given)	i	20.1*	i	396.0%*	54.4*	-19.4	68.6*	-9.0	KCNQ2 W236L MoA=i
CC12CCC(=O)N1C(C(=O)Nc1ccc(Cl)c(Cl)c1)CS2 (stereo not given)	i	.	.	.	.	.	.	.
